RORg inh = ROR gamma (mouse) transcription inhibition; Potency, µM (top dose mostly 53.6 µM), hits mostly inhibitors; Drosophila S2 Gal4-RORgamma UAS-luciferase reporter, 20 h; P51450; AID 2551; 5.4% of 310,000 active; note: nearly all actives have a fitted effect of over 60% in size
Target sequence (P51450 whole entry, looked up, the tested form may be a part): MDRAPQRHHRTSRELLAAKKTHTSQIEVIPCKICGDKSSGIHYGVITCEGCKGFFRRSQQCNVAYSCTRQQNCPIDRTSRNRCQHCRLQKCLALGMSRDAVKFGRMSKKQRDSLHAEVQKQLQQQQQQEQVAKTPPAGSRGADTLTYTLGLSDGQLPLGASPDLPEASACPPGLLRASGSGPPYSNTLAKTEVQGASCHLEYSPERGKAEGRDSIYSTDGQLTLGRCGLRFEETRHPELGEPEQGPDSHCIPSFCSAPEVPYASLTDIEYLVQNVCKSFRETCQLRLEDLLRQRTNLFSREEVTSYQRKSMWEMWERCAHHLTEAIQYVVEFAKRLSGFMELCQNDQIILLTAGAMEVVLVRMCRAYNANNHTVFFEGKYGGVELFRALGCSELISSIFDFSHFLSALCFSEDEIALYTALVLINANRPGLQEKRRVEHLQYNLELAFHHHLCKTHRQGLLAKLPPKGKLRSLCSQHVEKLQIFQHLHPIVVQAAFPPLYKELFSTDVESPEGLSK
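Schneider cells (Drosophila), stable Gal4 DBD–ROR gamma + UAS-luc; 1 hr cmpd preincubation; Cu2+ induction 700 uM final; 20 hr ambient; luminescence.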
VP16 counter = inhibits Gal4-VP16 luciferase reporter, ROR gamma counter-screen. Drosophila S2 Gal4-VP16 UAS-luciferase, luminescence, 20 h. Potency, µM (series often up to 53.6 µM), usual class: inhibitors. 3.5% of 310,000 active. AID 2546;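 note: Gal4-VP16 expression switched on by copper sulfate through the metallothionein promoter; nearly all actives have a fitted effect of over 50% in size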
DT40 TDP1 no CPT = qHTS for Inhibitors of human tyrosyl-DNA phosphodiesterase 1 (TDP1): qHTS in cells in absence of CPT | Potency, µM (series often up to 46.2 µM), hits mostly inhibitors | DT40 Tdp1-/- hTDP1 cells, no CPT, ATP luminescence, 48 h | 15% of 420,000 active; note: nearly all actives have a fitted effect of over 55% in size
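A cellular qHTS used chicken DT40 cells lacking endogenous Tdp1 but carrying stably transfected human TDP1. Compounds were applied without camptothecin, and cell growth kinetics were judged by ATP-dependent luminescence after ≥48 hr.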
ELG1 DNA repair = ELG1-dependent DNA repair inhibition; AID 504467; HEK293T ELG1-luciferase reporter, luminescence, 16 h; DNA damage induced by 5-fluorouridine; Potency, µM (titrated, usually from 46.1 µM), usual class: inhibitors; 2.3% of 330,000 active; note: nearly all actives have a fitted effect of over 55% in size
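Luminescence from the luciferase reporter, measured 30 min after ONE-Glo reagent at room temperature, was the read-out. Beforehand, 2,000 cells per well were exposed for 16 hr at 37 °C to 5-fluorouridine together with compound or vehicle.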
IL-1B inflam inh = inhibitors of inflammasome signaling (IL-1 beta secretion) | THP-1 LPS/ATP IL-1B secretion, AlphaLISA, 16 h; active compounds read low | activity change, % at 57.5 µM | 4.7% of 360,000 active | AID 743279; in the data active = activity change below about -50%; inconclusive = mostly about -30% to -49%
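THP-1 cells pretreated 1 hr with compounds (up to 57.5 uM final), then stimulated with LPS (250 ng/mL final) plus ATP (1.25 mM final); secreted IL-1B measured by AlphaLISA after 16 hr, decreased signal indicating inhibition.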
DT40 TDP1 CPT = growth inhibition of DT40 Tdp1-/-;hTDP1 cells with camptothecin (screen for TDP1 inhibitors); chicken DT40 Tdp1-/-;hTDP1 cells + 20 nM CPT, ATP luminescence, 48 h; Potency, µM (doses to about 46.2 µM), actives largely listed as inhibitors; 12% of 420,000 active; note: nearly all actives have a fitted effect of over 55% in size
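Chicken DT40 Tdp1-/- cells complemented with human TDP1, 400 cells/well, exposed to compounds plus 20 nM camptothecin for at least 48 h at 37 C; viability read as ATP content by CellTiter-Glo luminescence.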
Large screens that a line does not name were inactive. In the library only some 21% were active in any assay of this set; here they are far more common. Unless noted, calls come from the whole dose curve; as a rule, active = well fitted curve in the direction sought with a large enough effect; inconclusive = small, poorly fitted or top-dose-only effect, or another doubt; inactive = no such curve, though single readings can be large; an effect the other way counts as inactive or inconclusive.

COc1ccccc1-c1sc2ccccc2c1-c1ccc(OCCN2CCCCC2)cc1	DT40 TDP1 no CPT 15µM, DT40 TDP1 CPT 18µM (no result: RORg inh, VP16 counter)
Cc1ccc(C(NC(=O)C2CCN(CCOc3ccccc3)CC2)c2ccccn2)cc1 (stereo not drawn)	DT40 TDP1 no CPT inconclusive, IL-1B inflam inh -55, DT40 TDP1 CPT inconclusive (no result: RORg inh, VP16 counter, ELG1 DNA repair)
C/C(CC(=O)NCc1ccco1)=N\NC(=O)Cc1ccc(-c2ccccc2)cc1	none
COc1ccc(-c2nnc3n2N=C(c2ccccc2OC)CS3)cc1	RORg inh inconclusive (no result: DT40 TDP1 no CPT, ELG1 DNA repair, IL-1B inflam inh, DT40 TDP1 CPT)
Cc1ccc2[nH]c(=O)c(CN(Cc3ccco3)C(=O)c3cccs3)cc2c1	none (no result: DT40 TDP1 no CPT, IL-1B inflam inh, DT40 TDP1 CPT)
COc1ccc(CCNCc2ccc(-c3ccccc3)cc2)cc1OC	DT40 TDP1 no CPT 23µM, IL-1B inflam inh -90, DT40 TDP1 CPT inconclusive (no result: RORg inh, VP16 counter, ELG1 DNA repair)
CCN1C(=O)c2ccccc2Sc2ccc(C(=O)NCCCN3CCOCC3)cc21	none
CN(C(=O)c1cccc(NC(=O)Cc2ccc(NC(=O)C3CCCN(C(=O)CCc4ccccc4)C3)cc2)c1)C1CCCCC1 (stereo not drawn)	DT40 TDP1 no CPT 16µM, DT40 TDP1 CPT inconclusive (no result: RORg inh, VP16 counter, ELG1 DNA repair)
CC(=O)Nc1ccc(C(=O)OCC(=O)NCc2ccc(Cl)cc2)cc1	none (no result: DT40 TDP1 no CPT, IL-1B inflam inh, DT40 TDP1 CPT)
Cc1ccc2cc(CN(Cc3ccco3)C(=O)c3cccs3)c(=O)[nH]c2c1	DT40 TDP1 no CPT 3.66µM, DT40 TDP1 CPT 2.91µM
CCOC(=O)c1c(C)[nH]c(C)c1C(=O)COc1ncnc2cc([N+](=O)[O-])ccc12	DT40 TDP1 no CPT inconclusive, ELG1 DNA repair inconclusive, DT40 TDP1 CPT inconclusive
Cc1cc2cc(CNC(=O)C3CC3)ccc2n1C	none
CCc1ccc(OCC(=O)NCc2nc(-c3cccc(C)c3)no2)c(Br)c1	none (no result: RORg inh, VP16 counter, ELG1 DNA repair, IL-1B inflam inh)
O=C(Nc1ccc(F)cc1)c1oc2ccccc2c1NC(=O)C12CC3CC(CC(C3)C1)C2	DT40 TDP1 no CPT inconclusive (no result: RORg inh, VP16 counter, ELG1 DNA repair, IL-1B inflam inh)
CCOc1cc(CNCC(O)c2ccccc2)cc(Cl)c1OC (stereo not drawn)	RORg inh inconclusive, DT40 TDP1 CPT inconclusive
CC(C)(C)C(=O)Nc1nc2nc(-c3ccccc3)cc(=O)n2[nH]1	none (no result: RORg inh, VP16 counter, ELG1 DNA repair, IL-1B inflam inh)
CCCCOc1ccc(C(=O)NCC(=O)NCC(c2ccc(OC)cc2)N2CCCC2)cc1 (stereo not drawn)	IL-1B inflam inh inconclusive (no result: RORg inh, VP16 counter)
COc1ccccc1/C=C1\SC(=S)N(Nc2nc(C)cc(C)n2)C1=O	RORg inh 11µM, DT40 TDP1 CPT inconclusive
COc1cccc(C(=O)Nc2ccc(S(=O)(=O)N(Cc3ccccc3)c3ccccc3)cc2)c1	DT40 TDP1 no CPT 5.8µM, DT40 TDP1 CPT inconclusive (no result: RORg inh, VP16 counter, ELG1 DNA repair, IL-1B inflam inh)
Cc1ccc(NC(=O)CCN2C(=O)C3CCCCC3C2=O)cc1[N+](=O)[O-] (stereo not drawn)	none (no result: RORg inh, VP16 counter)
NC(=O)[C@H]1CC2(CC(c3cccc(NC(=O)COc4ccc(Cl)cc4)c3)=NO2)CN1C(=O)Cc1ccc([N+](=O)[O-])cc1 (stereo partly drawn)	DT40 TDP1 no CPT 16µM, ELG1 DNA repair 2.1µM, IL-1B inflam inh inconclusive, DT40 TDP1 CPT 13µM
COc1ccc(C(=O)Nc2ccccc2C(=O)Nc2ccncc2)cc1	DT40 TDP1 no CPT 16µM, ELG1 DNA repair inconclusive, DT40 TDP1 CPT inconclusive
Clc1ccc(OCc2nc(-c3ccccn3)n[nH]2)cc1	DT40 TDP1 no CPT inconclusive, DT40 TDP1 CPT inconclusive
CC(=O)N1c2c(cc(Br)cc2S(=O)(=O)N2CCN(c3ccccc3)CC2)CC1C (stereo not drawn)	DT40 TDP1 no CPT 16µM, DT40 TDP1 CPT 23µM (no result: RORg inh, VP16 counter, ELG1 DNA repair, IL-1B inflam inh)
CCOc1cc(/C=C(\C#N)c2[nH]nc(N)c2C#N)ccc1O	VP16 counter inconclusive, DT40 TDP1 no CPT 10.3µM, IL-1B inflam inh -64.8, DT40 TDP1 CPT inconclusive
